Reference: the supplement of paper PMC10127200
Structures can show the parent of a compound that is named as a salt.

Tests used:
Assay in all cases: Euclidean distance of Cell Painting phenotypic profile (signed KS, 77 features) to DMSO centroid (dimensionless distance); 5 or 10 uM (library dependent); higher = stronger phenotypic change vs DMSO (phenoactivity)
Conditions in all cases: 48 h
[1] = test system: 786-O
Outline: (§1)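 Library compounds were applied at 10 or 5 uM, depending on the library, with 0.1% DMSO final, for 48 h to five cancer lines and a healthy fibroblast line. After staining, cells were imaged confocally at 20X across 9 fields per well, and Harmony extracted 77 features, each scored as a signed Kolmogorov-Smirnov statistic against vehicle wells on the same plate. Phenoactivity is the Euclidean distance between each profile and the median vehicle profile, with profiles first plate-position corrected, correlation-weighted and averaged over replicates at the top dose.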

[2] = test system: A549
Outline: as §1

[3] = test system: DU145
Outline: as §1

[4] = test system: FB
Outline: as §1

[5] = test system: HEPG2
Outline: as §1

[6] = test system: OVCAR4
Outline: as §1

Row | Structure (SMILES) | Euclidean distance [1] | Euclidean distance [2] | Euclidean distance [3] | Euclidean distance [4] | Euclidean distance [5] | Euclidean distance [6]
1 | O=C(Nc1ccc(S(=O)(=O)Nc2ccccc2Cl)c(Cl)c1)c1ccccn1 | 0.876 | 0.81 | 0.6 | 0.594 | 0.744 | 0.782
2 | O=C(c1cncc(Br)c1)N1CCC(N2CCCC2)CC1 | 0.781 | 0.805 | 0.843 | 1.31 | 1.28 | 0.898
3 | OC[C@H]1O[C@@H](c2ccc(F)c(Cc3cc4ccccc4s3)c2)[C@H](O)[C@@H](O)[C@@H]1O [Ipragliflozin (ASP1941)] | 0.648 | 0.591 | 0.895 | 0.802 | 0.412 | 0.699
4 | CN1CCN(c2ccc(OC(F)(F)F)c(Nc3ncc4c(n3)-c3c(c(C(N)=O)nn3CCO)CC4)c2)CC1 | 2.75 | 4.08 | 3.85 | 3.73 | 2.82 | 3.67
5 | CC(=O)O[C@]1(C(C)=O)CC[C@H]2[C@@H]3C=C(C)C4=CC(=O)CC[C@]4(C)[C@H]3CC[C@@]21C [Megestrol Acetate] | 1.71 | 1.65 | 1.57 | 1.46 | 1.89 | 1.61
6 | O=C(O)c1ccccc1C(=O)Nc1ccc(S(=O)(=O)Nc2nccs2)cc1 [Phthalylsulfathiazole] | 1.08 | 1.02 | 0.914 | 1.11 | 0.685 | 0.869
7 | CC(C)(C)NCC(O)c1ccc(O)c(CO)c1 (stereo not given) [Salbutamol] | 1.03 | 0.738 | 1.09 | 0.676 | 0.894 | 0.709
8 | CN(C)CCn1nnnc1SCC1=C(C(=O)O)N2C(=O)[C@@H](NC(=O)Cc3csc(N)n3)[C@H]2SC1 [Cefotiam hydrochloride] | 1.2 | 1.06 | 0.774 | 0.93 | 0.739 | 0.935
9 | C[C@H](NC(=O)/C(C#N)=C/c1cccc(Br)n1)c1ccccc1 | 3.27 | 3.07 | 3.01 | 3.17 | 2.6 | 2.17
10 | CC(C(=O)O)c1ccc2c(c1)[nH]c1ccc(Cl)cc12 (stereo not given) [Carprofen] | 1.08 | 0.684 | 0.84 | 1.38 | 0.421 | 1.11
11 | COC1=C2C[C@@H](C)C[C@H](OC)[C@H](O)[C@@H](C)/C=C(\C)[C@H](OC(N)=O)[C@@H](OC)/C=C\C=C(/C)C(=O)NC(=CC1=O)C2=O [Geldanamycin] | 2.87 | 3.3 | 3.52 | 3.35 | 1.8 | 2.91
12 | O=C(OCCOCCO)c1ccccc1Nc1cccc(C(F)(F)F)c1 [Etofenamate] | 0.974 | 0.683 | 1.59 | 1.79 | 0.744 | 0.722
13 | COc1cc(O)c(C(=O)Nc2nc(C(=O)NCCN(C(C)C)C(C)C)cs2)cc1OC [Acotiamide] | 1.22 | 0.413 | 0.881 | 0.785 | 0.356 | 0.831
14 | Cc1ncc([N+](=O)[O-])n1C [Dimetridazole] | 1.08 | 0.82 | 1.15 | 0.783 | 0.672 | 0.957
15 | Clc1ccc(CCCOCCCN2CCCCC2)cc1 [Pitolisant hydrochloride] | 0.716 | 0.836 | 0.816 | 0.98 | 0.955 | 0.758
16 | CCCSc1nc(N[C@@H]2C[C@H]2c2ccc(F)c(F)c2)c2nnn([C@@H]3C[C@H](OCCO)[C@@H](O)[C@H]3O)c2n1 [Ticagrelor] | 0.66 | 1.41 | 1.07 | 0.885 | 0.977 | 1.37
17 | CC(C)(Oc1ccc(Cl)cc1)C(=O)OCCOC(=O)c1cccnc1 [Etofibrate] | 0.948 | 0.732 | 0.949 | 1.01 | 0.725 | 0.894
18 | CC(=C(CCO)SSCC1CCCO1)N(C=O)Cc1cnc(C)nc1N (stereo in doubt) [Fursultiamine] | 1.19 | 0.749 | 0.785 | 1.06 | 0.579 | 1.17
19 | CC(=O)OCC1=C(C(=O)O)N2C(=O)[C@@H](NC(=O)CSC(=NC(C)C)NC(C)C)[C@H]2SC1 [Cefathiamidine] | 1.48 | 0.7 | 1.41 | 0.888 | 0.62 | 1.82
20 | CC/C(=C(\c1ccccc1)c1ccc(OCCN(C)C)cc1)c1ccccc1 [Tamoxifen Citrate] | 1.05 | 2.39 | 1.36 | 1.45 | 1.5 | 1.36
21 | O=C(NCCO[N+](=O)[O-])c1cccnc1 [Nicorandil] | 1.26 | 0.857 | 1.26 | 1.09 | 0.784 | 1.38
22 | CN(C(=O)CN(CCO)CC(=O)N(C)C(C)(C)Cc1ccccc1)C(C)(C)Cc1ccccc1 [Oxethazaine] | 1.36 | 2.36 | 1.13 | 2.17 | 1.36 | 1.96
23 | CSc1ccc(C(=O)/C=C/c2cc(C)c(OC(C)(C)C(=O)O)c(C)c2)cc1 [Elafibranor] | 1.24 | 1.28 | 0.801 | 1.43 | 0.747 | 0.978
24 | N=C(N)NCCN1CCCCCCC1 [Guanethidine Monosulfate] | 1.05 | 1.78 | 0.775 | 1.38 | 0.975 | 1.68
25 | O=c1cc(-c2ccc(O)cc2)oc2cc(O)cc(O)c12 [Apigenin] | 1.18 | 0.946 | 1.17 | 1.39 | 1.73 | 1.32
